For five compounds, inhibition results are on record in PubChem BioAssay AID861 (The Scripps Research Institute Molecular Screening Center, 2007).

About 360 (0.18%) of roughly 200,000 compounds were called active. Many of the other results were omitted from the sample, so actives are more common in it than they were. A number with no mark means an inactive call. Cut-off read from the data, not from the text of the source: active = inhibition above about 25%; inactive = the rest.

As a reminder, the inhibition is the relative decrease from the control value, in per cent.

The target in the assay is Toll-like receptor 4 (Homo sapiens) + Myeloid differentiation primary response protein MyD88 (Homo sapiens) (UniProt O00206+Q99836). Nature of the assay: disruptors of TLR4 binding to MyD88 – cell-based, HeLa CL3-4, BLA complementation, FRET ratio, primary screen (AID 861).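 Note: 0% = vehicle and 100% = reference inhibitor.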 The conditions noted are these: HeLa CL3-4 TLR4/MyD88 BLA complementation, at 8.4 µM, hits give high values.
Chain of Toll-like receptor 4 (Homo sapiens) + Myeloid differentiation primary response protein MyD88 (Homo sapiens) (O00206 whole entry, looked up): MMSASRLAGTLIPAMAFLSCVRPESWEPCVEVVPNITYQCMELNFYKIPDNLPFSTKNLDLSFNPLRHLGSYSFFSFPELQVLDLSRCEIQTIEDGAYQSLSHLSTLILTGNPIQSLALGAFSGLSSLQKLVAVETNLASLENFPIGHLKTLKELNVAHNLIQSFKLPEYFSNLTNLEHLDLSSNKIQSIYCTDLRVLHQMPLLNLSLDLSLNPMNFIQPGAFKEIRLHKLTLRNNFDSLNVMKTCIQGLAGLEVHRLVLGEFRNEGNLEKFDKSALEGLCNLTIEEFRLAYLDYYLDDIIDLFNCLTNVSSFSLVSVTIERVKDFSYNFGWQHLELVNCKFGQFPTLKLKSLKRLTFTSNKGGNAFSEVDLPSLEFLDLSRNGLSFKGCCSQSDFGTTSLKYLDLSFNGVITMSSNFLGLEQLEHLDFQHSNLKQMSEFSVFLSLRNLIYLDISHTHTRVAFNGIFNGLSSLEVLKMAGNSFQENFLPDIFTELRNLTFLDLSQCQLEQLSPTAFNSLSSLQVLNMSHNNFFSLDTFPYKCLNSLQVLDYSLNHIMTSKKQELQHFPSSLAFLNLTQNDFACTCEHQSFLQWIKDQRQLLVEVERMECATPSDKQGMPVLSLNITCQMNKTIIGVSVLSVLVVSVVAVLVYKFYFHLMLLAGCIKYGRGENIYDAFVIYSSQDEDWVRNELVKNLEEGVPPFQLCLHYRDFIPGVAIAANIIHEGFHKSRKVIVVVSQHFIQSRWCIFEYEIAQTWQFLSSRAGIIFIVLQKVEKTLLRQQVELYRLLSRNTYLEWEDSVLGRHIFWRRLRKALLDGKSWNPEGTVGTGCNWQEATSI
Chain of Toll-like receptor 4 (Homo sapiens) + Myeloid differentiation primary response protein MyD88 (Homo sapiens) (Q99836 whole entry, looked up): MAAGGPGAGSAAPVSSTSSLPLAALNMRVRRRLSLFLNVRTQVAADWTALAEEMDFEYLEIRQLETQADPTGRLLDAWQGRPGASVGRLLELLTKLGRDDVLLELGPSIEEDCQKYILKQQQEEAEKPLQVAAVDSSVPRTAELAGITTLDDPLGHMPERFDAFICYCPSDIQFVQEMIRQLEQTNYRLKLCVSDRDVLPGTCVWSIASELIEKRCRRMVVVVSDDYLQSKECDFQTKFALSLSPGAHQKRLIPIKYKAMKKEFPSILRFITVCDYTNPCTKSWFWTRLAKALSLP
As for `COc1ccc(CN2CCN(c3ccccc3F)CC2)c(OC)c1`, the inhibition is 29.3% (active).

`CCOc1ccc(C2SCC(=O)Nc3c2c(C)nn3C2CCOC(C)(C)C2)cc1` (stereo not given): the inhibition was -12%.

With `CC(C)c1ccc(O)c(CN2CCN(c3ccccc3)CC2)c1`, the inhibition was -8.07%.

For `CN(C)CCCN=Cc1c(O)n(Cc2ccco2)c(=O)[nH]c1=O`, the inhibition is -1.36%.

`Fc1cccc(F)c1CN1CCN(Cc2c(F)cccc2F)CC1`: the inhibition is 6.5%.
